# From the supplement of paper PMC3545927
# Some of the results follow. The hit rate among all sequences tested is not known here.
# B1: HC1853 (peptide)
# chain: CATRPCSGSWAGNASASA
# B2: HC945 (peptide)
# chain: CADAHFLSQTAGNASASA
# B3: HC1881 (peptide)
# chain: CATTNCSGSWAGNASASA
# B4: HC2132 (peptide)
# chain: CAEEVVCCSMAGNASASA
# B5: HC1651 (peptide)
# chain: CAYHSVSHARAGNASASA
# B6: HC1772 (peptide)
# chain: CAMEECSQHEAGNASASA
# B7: HC335 (peptide)
# chain: CAAGAHWGVLAGNASASA
# B8: HC2286 (peptide)
# chain: CADMEVVTSTAGNASASA
# B9: HC1932 (peptide)
# chain: CATTPCSGSEAGNASASA
# B10: FS-1040 (peptide)
# chain: CAPAHRHRRRAGNASASA
# B11: FS-1124 (peptide)
# chain: CAFGRRLRRRAGNASASA
# B12: FS-106 (peptide)
# chain: CAVRKRLRRRAGNASASA
# B13: FS-1624 (peptide)
# chain: CACNHRNRRRAGNASASA
# B14: FS-1131 (peptide)
# chain: CAKKSRLRRRAGNASASA
# B15: HC2580 (peptide)
# chain: CASTPCSAHCAGNASASA
# B16: HC1664 (peptide)
# chain: CAIEECSQHLAGNASASA
# B17: HC2208 (peptide)
# chain: CAEVVTSWWVAGNASASA
# B18: FS-270 (peptide)
# chain: CALIDRFKRWAGNASASA
# B19: FS-1634 (peptide)
# chain: CAKIARHYRWAGNASASA
# B20: HC367 (peptide)
# chain: CALINTNGSWAGNASASA
# B21: FS-370 (peptide)
# chain: CAQHYRKKRWAGNASASA
# B22: FS-49 (peptide)
# chain: CALCGRYKRWAGNASASA
# B23: HC1674 (peptide)
# chain: CAKEECSQHLAGNASASA
# B24: FS-2848 (peptide)
# chain: CARYKRHFKLAGNASASA
# B25: FS-2112 (peptide)
# chain: CARYKRWRKHAGNASASA
# B26: HC1039 (peptide)
# chain: CALETFWAKHAGNASASA
# B27: FS-2849 (peptide)
# chain: CARYKRPGLPAGNASASA
# B28: HC1846 (peptide)
# chain: CATMPCSGSWAGNASASA
# B29: FS-1848 (peptide)
# chain: CARARRPHFDAGNASASA
# B30: FS-2644 (peptide)
# chain: CARARRFAQIAGNASASA
# B31: FS-2648 (peptide)
# chain: CARARRHAADAGNASASA
# B32: FS-2547 (peptide)
# chain: CARARRFCRDAGNASASA
# B33: FS-1683 (peptide)
# chain: CARARRFSGLAGNASASA
# B34: FS-1455 (peptide)
# chain: CAGCGRICRDAGNASASA
# B35: HC985 (peptide)
# chain: CAMSADLEVVAGNASASA
# B36: HC1592 (peptide)
# chain: CALDCEIYGAAGNASASA
# B37: HC384 (peptide)
# chain: CAFNSSGCPEAGNASASA
# B38: HC1103 (peptide)
# chain: CAAILSPGALAGNASASA
# B39: HC983 (peptide)
# chain: CAIMTCMSADAGNASASA
# B40: HC1401 (peptide)
# chain: CADSHYQDVLAGNASASA
# B41: HC2299 (peptide)
# chain: CADPEVVTSTAGNASASA
# B42: HC2219 (peptide)
# chain: CAEVVTSPWVAGNASASA
# B43: HC2354 (peptide)
# chain: CAEVKCHRPSAGNASASA
# Target: furin, P09958
# Sequence (P09958 whole entry): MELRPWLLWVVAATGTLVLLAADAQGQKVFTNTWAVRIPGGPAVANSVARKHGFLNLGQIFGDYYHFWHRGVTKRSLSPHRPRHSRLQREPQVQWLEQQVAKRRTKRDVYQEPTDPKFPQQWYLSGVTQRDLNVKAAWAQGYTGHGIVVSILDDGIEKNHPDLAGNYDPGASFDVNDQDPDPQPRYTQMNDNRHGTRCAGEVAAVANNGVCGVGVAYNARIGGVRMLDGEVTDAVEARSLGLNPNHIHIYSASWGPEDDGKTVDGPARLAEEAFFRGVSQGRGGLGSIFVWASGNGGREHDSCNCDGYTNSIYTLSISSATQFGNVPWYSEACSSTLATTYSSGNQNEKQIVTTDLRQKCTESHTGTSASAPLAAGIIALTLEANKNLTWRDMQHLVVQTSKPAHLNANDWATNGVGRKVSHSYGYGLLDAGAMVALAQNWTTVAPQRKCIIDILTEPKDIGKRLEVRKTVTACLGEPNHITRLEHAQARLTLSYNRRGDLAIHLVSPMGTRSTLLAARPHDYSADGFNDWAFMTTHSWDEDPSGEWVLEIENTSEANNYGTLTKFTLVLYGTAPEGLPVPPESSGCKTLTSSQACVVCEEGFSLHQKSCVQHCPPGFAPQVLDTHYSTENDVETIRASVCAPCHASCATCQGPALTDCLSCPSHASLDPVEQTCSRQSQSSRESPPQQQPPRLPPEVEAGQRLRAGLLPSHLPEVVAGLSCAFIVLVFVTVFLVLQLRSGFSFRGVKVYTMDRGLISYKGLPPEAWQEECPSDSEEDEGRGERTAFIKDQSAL
# Test: furin cleavage Z-score vs untreated control; higher = more cleavage, active = 3.5 or more, inactive = 1 or less, 8 variable residues between constant flanks
# Outline: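 Furin cleavage was scored on 8-mer peptides joined to a cDNA oligonucleotide and bound to magnetic beads at the N-terminus. Digestion with purified furin (1:10 enzyme:substrate, 0.01 ml, 50 mM HEPES pH 7.5, CaCl2, NaCl) lasted 7.5, 15 or 30 min. Freed DNA was tagged with adapters by PCR, sequenced and counted; the cleavage Z-score is the lowess-adjusted log count versus furin-free reactions, scaled by median absolute deviation.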
Sequence,furin cleavage Z-score (7.5 min),furin cleavage Z-score (15 min),furin cleavage Z-score (30 min)
B1,-0.899 (inactive),-0.615 (inactive),-0.153 (inactive)
B2,0.613 (inactive),1.42,0.711 (inactive)
B3,-0.528 (inactive),-0.292 (inactive),0.376 (inactive)
B4,0.374 (inactive),0.297 (inactive),-0.621 (inactive)
B5,-1.35 (inactive),-2.06 (inactive),0.0597 (inactive)
B6,1.5,-1.3 (inactive),0.318 (inactive)
B7,-0.197 (inactive),-0.687 (inactive),0.539 (inactive)
B8,0.448 (inactive),-0.986 (inactive),0.706 (inactive)
B9,-1.03 (inactive),-0.656 (inactive),-0.208 (inactive)
B10,8.92 (active),11.7 (active),8.95 (active)
B11,3.43,6.37 (active),4.4 (active)
B12,5.39 (active),6.32 (active),5.13 (active)
B13,5.53 (active),5.63 (active),6.25 (active)
B14,0.949 (inactive),0.557 (inactive),0.0179 (inactive)
B15,0.205 (inactive),1.68,0.424 (inactive)
B16,0.463 (inactive),0.93 (inactive),0.504 (inactive)
B17,-0.678 (inactive),0.21 (inactive),-0.507 (inactive)
B18,8.5 (active),9.49 (active),10.6 (active)
B19,0.349 (inactive),0.374 (inactive),2.69
B20,1.08,-2.18 (inactive),0.0661 (inactive)
B21,7.9 (active),8.78 (active),9.04 (active)
B22,9.62 (active),12 (active),10.7 (active)

Sequence,furin cleavage Z-score (7.5 min),furin cleavage Z-score (15 min),furin cleavage Z-score (30 min)
B23,0.0836 (inactive),-0.555 (inactive),1.98
B24,1.05,2.24,5.27 (active)
B25,4.44 (active),6.03 (active),5.36 (active)
B26,-0.932 (inactive),-0.375 (inactive),0.0766 (inactive)
B27,-0.56 (inactive),0.396 (inactive),1.9
B28,-0.28 (inactive),-1.3 (inactive),-0.468 (inactive)
B29,-1.25 (inactive),-0.201 (inactive),0.259 (inactive)
B30,1.75,2.84,5.09 (active)
B31,12.4 (active),14.4 (active),8.89 (active)
B32,11.3 (active),11.2 (active),8.57 (active)
B33,-0.486 (inactive),-0.258 (inactive),0.853 (inactive)
B34,1.57,3.73 (active),3.06
B35,-0.119 (inactive),0.307 (inactive),-0.651 (inactive)
B36,-0.215 (inactive),-0.505 (inactive),-1.05 (inactive)
B37,-0.864 (inactive),-1.69 (inactive),-0.153 (inactive)
B38,0.122 (inactive),-1.5 (inactive),-0.137 (inactive)
B39,-1.36 (inactive),0.0813 (inactive),-2.62 (inactive)
B40,-0.596 (inactive),-0.846 (inactive),0.188 (inactive)
B41,-0.751 (inactive),-0.261 (inactive),-0.557 (inactive)
B42,-0.287 (inactive),-0.0163 (inactive),0.0529 (inactive)
B43,0.191 (inactive),-0.204 (inactive),1.45
